The whole screen tested about 260,000 compounds, of which about 1,500 (0.58%) were called active. Another 5% or so got no clear call; they are omitted.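 The calls were made as follows: active = inhibition above a set limit at one or more doses, reproduced on every date tested; inconclusive = results disagree between test dates, or hit never tested in dose response; inactive = the rest.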 Only a sample is shown. Measured potencies and affinities stand elsewhere.
What follows are compounds tested against Virion infectivity factor (Human immunodeficiency virus type 1 group M subtype B (isolate BH10)) + Virion infectivity factor (Human immunodeficiency virus type 1 group M subtype B (isolate BRU/LAI)) + Virion infectivity factor (Human immunodeficiency virus type 1 group M subtype B (isolate PCV12)) + Virion infectivity factor (Human immunodeficiency virus type 1 group M subtype B (isolate HXB2)) + DNA dC->dU-editing enzyme APOBEC-3G (Homo sapiens) (UniProt P69720+P69721+P69722+P69723+Q9HC16) (assay: inhibitors of Vif binding to APOBEC3G peptide, primary screen, biochemical, TR-FRET, GST-Vif 1-94, biotin-A3G peptide, dose response retest (AID 1117319;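 also: Vif residues 1-94 fused to GST binding biotinylated APOBEC3G peptide 110-148; 0% = full assay without inhibitor and 100% = GST in place of GST-Vif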)). Conditions: hits give high values.

inhibition, inactive:
Cc1c(CNCCc2ccccc2Cl)c(C(=O)O)c(C)n1-c1ccccc1 -7.23%
Cc1ccc(C(=O)NC(=S)Nc2cccc(-c3nc4ccccc4s3)c2)cc1 9.8%
CSCCC(NS(=O)(=O)c1ccccc1F)C(=O)NCC(C)(C)N1CCOCC1 (stereo not given) 1.29%
O=C(OCc1nc2ccsc2c(=O)[nH]1)c1ccc(Cl)s1 11.9%
CCCCN(C(=O)C(C)(C)Oc1ccc(Cl)cc1)c1c(N)n(CCC)c(=O)[nH]c1=O -3.39%
CC(C)CN(CC(C)C)C(=O)Nc1cccc([N+](=O)[O-])c1 0.14%
CCC(C)NC(=O)CSc1nnc(-c2cc(OC)c(OC)c(OC)c2)c(-c2cc(OC)c(OC)c(OC)c2)n1 (stereo not given) 2.7%
NC(=O)NC(=O)CN1C(=O)NC2(CCOc3ccccc32)C1=O (stereo not given) 5.28%
N=C1C(c2ccccc2)=C(O)CN1c1cccc(O)c1 10.9%
COC(=O)c1ccc(C2Nc3ccc(/C(C)=N/NC(=O)C(OC)c4ccccc4)cc3C3C=CCC32)cc1 (stereo not given) 11.3%
O=C1CSc2ccc(C(=O)O)cc2N1 10.3%
Cc1ccc2c(c1)[C@H]1OCC[C@H]1[C@@H](c1ccncc1)N2 27.8%
CC1Cc2cc(C(=O)O)ccc2O1 (stereo not given) -3.49%
CCc1ccc2oc(=O)cc(CN3CCN(CCO)CC3)c2c1 4.78%
CC/C(=N\Nc1ccc([N+](=O)[O-])cc1[N+](=O)[O-])c1ccc(O)cc1 -6.92%
COc1ccc(-c2nn3c(-c4ccccn4)nnc3s2)cc1OC 12.7%
COc1cccc(-c2nnc3sc(-c4ccccn4)nn23)c1 -11.4%
COC(=O)c1cc(C)ccc1/C=C1/Cc2c(C)cc(C)cc2C1=O -4.06%
CC1CC1C(=O)OCC(=O)Nc1ncc(Cl)cc1Cl (stereo not given) 6.04%
CCCc1cc(=O)n2[nH]c(C)c(-c3ccccc3OC)c2n1 -0.45%
CCc1cc(=O)n2[nH]c(C)c(-c3ccc(OC)cc3)c2n1 -3.08%
COc1ccc(S(=O)(=O)N2CCC(C(=O)NCCC(=O)NCc3cccnc3)CC2)cc1 -0.14%
Cc1noc(C)c1CCC(=O)Nc1cc(C(=O)O)ccc1Cl 4.29%
Cc1ccc(NC(=O)CN2C(=O)N/C(=C/c3ccc(C)o3)C2=O)cc1 30.9%
Cc1ccc(NC(=O)CN2C(=O)N/C(=C/c3ccc4c(c3)OCCO4)C2=O)cc1 -0.54%
N=C1/C(=C\c2ccc(SCc3ccccc3)o2)C(=O)N=C2SC=NN12 1.67%
CCCC1=NN2C(=N)/C(=C\c3cc(C)n(-c4cccc(C)c4)c3C)C(=O)N=C2S1 -10.2%
CCC1=NN2C(=N)/C(=C\c3cccn3-c3ccc(C)c(C)c3)C(=O)N=C2S1 2.9%
N=C1/C(=C\c2ccc(SCc3ccccc3)o2)C(=O)N=C2SC(CC(=O)N3CCOCC3)=NN12 18.9%
CCC1=NN2C(=N)/C(=C/c3c(C)nn(-c4ccccc4)c3Cl)C(=O)N=C2S1 6.74%
CCC1=NN2C(=N)/C(=C\c3cccn3-c3ccc(Cl)cc3)C(=O)N=C2S1 0.75%
CC1=NN2C(=N)/C(=C\c3ccc(SCc4ccccc4)o3)C(=O)N=C2S1 26.3%
N=C1/C(=C\c2ccc(OC(=O)c3ccco3)cc2)C(=O)N=C2SC=NN12 2.2%
CCn1c(C(=O)O)c(S(=O)(=O)c2ccc(Cl)cc2)c2ccccc21 -1.5%
Nc1nnc(SCC(=O)OCc2ccccc2)s1 11.6%
COc1ccc(CCNC(=O)CN2C(=O)NC(c3ccccc3)(c3ccccc3)C2=O)cc1 2.71%
COc1ccc(-c2csc(N(CCc3ccccc3)C(=O)COc3ccccc3)n2)cc1 -2.24%
O=C1CC(c2ccccc2)NC(=S)N1 (stereo not given) 0.02%
Cc1ccc(/C=c2\sc3n(c2=O)CN(c2cccc(Br)c2)CN=3)o1 27.7%
Cc1onc(-c2ccccc2)c1C(=O)N1CCN(c2ccc([N+](=O)[O-])cc2)CC1 -0.35%
O=C1N(Cc2cccc(Cl)c2)C[C@@H]2C[C@@H](c3c[nH]c4ccccc34)N3CCC[C@@]123 0.3%
Cc1ccc(C(=O)OCC(=O)NCc2ccccc2)cc1S(=O)(=O)N1CCCCC1 -8.21%
Cn1c(N2C(=O)CC(Cc3ccccc3)C2=O)nc2ccccc21 (stereo not given) -1.11%
O=C1NC(=O)C(=Cc2ccco2)S1 -2.41%
O=C1NC(=S)SC1=Cc1ccccc1Cl 1.68%
Cc1sc2ncn(-n3c(C)ccc3C)c(=O)c2c1C 5.69%
COc1ccccc1-n1c(CNC(=O)c2ccco2)nnc1SCC(=O)Nc1ccc(F)cc1 -4.03%
O=c1[nH]c(=S)[nH]c2nccnc12 -0.53%
Cc1nc2[nH]c(=S)[nH]c(=O)c2nc1C 17.2%
COc1cc(C(=O)Nc2c(C)cc(C)cc2C)c([N+](=O)[O-])cc1OC -0.83%
O=C(CCc1nnc(CCCCc2ccccc2)o1)N1CCCC(O)C1 (stereo not given) 20%
COc1cc(/C=N/NC(=O)CNc2n[nH]c(=O)[nH]c2=O)ccc1OCc1ccccc1 2.21%
O=C(CNc1n[nH]c(=O)[nH]c1=O)N/N=C/c1ccccc1 -4.54%
COc1ccc(C(CNC(=O)c2ccc(OCC3CCCO3)cc2)N2CCOCC2)cc1 (stereo not given) -4.51%
CCCn1c(NC(=O)CSCC(=O)Nc2cc(C)on2)nc2ccccc21 -0.74%
c1coc(-c2cnc3ccccc3n2)c1 -5.45%
S=c1nc(-c2ccco2)[nH][nH]1 6.53%
c1coc(Cn2c(-c3ccco3)nc3ccccc32)c1 6.18%
COc1ccc2nc3c(nc2c1)CCCC3 -1.28%
CCn1c(-c2ccco2)nc2ccccc21 0.82%
COc1ccc2nc3ccccc3nc2c1 0.36%
c1coc(-c2nc3ccccc3s2)c1 1.82%
c1coc(-c2ncc[nH]2)c1 0.85%
COc1ccc(N(C(=O)c2ccco2)C(C(=O)NC2CCCC2)c2ccco2)cc1OC (stereo not given) 0.94%
COc1ccccc1/C=C/C(=O)OCC(=O)NC(=O)NC1CCCC1 -1.97%
CCn1cc(Cl)c(C(=O)Nc2cccc(C(F)(F)F)c2)n1 -0.07%
CC1(C)CC(NC(=O)COc2ccc([N+](=O)[O-])cc2)CC(C)(C)N1 -0.99%
CC(C(=O)O/N=C(\N)c1cccnc1)c1ccc([N+](=O)[O-])cc1 (stereo not given) -1.85%
COc1cc(/C=C/C(=O)OCC(=O)c2ccc(S(=O)(=O)N3CCCCC3)cc2)cc(OC)c1OC -29.8%
Cc1ccc(OCCSc2nc(NC(C)C)nc(NC(C)C)n2)cc1 -8.83%
CC(C)(C)NC(=O)CN1CCN(C(=O)CCl)CC1 -2.69%
Cc1oc2ccc(O)c(CN3CCOCC3)c2c1C(C)O (stereo not given) -6.07%
COCCN1C(=O)CC(NNC(=O)c2ccc(S(=O)(=O)N3CCCC3)cc2)C1=O (stereo not given) 8%
CCCC(C)NC(=O)c1ccc(-c2ccccc2)cc1 (stereo not given) -5.95%
Nc1nnc(-c2ccco2)s1 15.6%
Nc1nc(-c2ccco2)cs1 -0.78%
CCOC(=O)c1cnc(-n2nc(C)cc2C)[nH]c1=O -8.45%
Cc1sc(-c2ccccn2)nc1OC(=O)c1ccc(Cl)c(Cl)c1 -6.3%
O=C(COC(=O)c1c2c(nc3ccccc13)/C(=C/c1cccc([N+](=O)[O-])c1)CCC2)NC1CCS(=O)(=O)C1 (stereo not given) 29.1%
CC1CCCCC1NC(=O)COC(=O)c1ccc2ccccc2n1 (stereo not given) -3.73%
CN1CCc2nc3ccccc3c(C(=O)OCC(=O)N(CCC#N)c3ccccc3)c2C1 -5.14%
CCc1nc2ccccc2c(C(=O)OCC(=O)NC2CCCC2)c1C 4.22%
CN(CCC#N)C(=O)COC(=O)c1nn(-c2ccccc2)c(=O)c2ccccc12 -3.88%
CC1CCCCC1NC(=O)COC(=O)c1c2c(nc3ccccc13)/C(=C\c1ccco1)CC2 (stereo not given) 4.28%
Cc1ccc(N(Cc2ccccc2)C(=O)c2cccc(S(=O)(=O)N3CC(C)OC(C)C3)c2)cc1 (stereo not given) 5.98%
CCCCc1nnc(NC(=O)Cc2ccc(S(=O)(=O)N3CCOCC3)s2)s1 -4.48%
CCc1ccc(CN(C)C(C)C(=O)NCc2ccccc2)cc1 (stereo not given) -5.54%
CCOC(=O)c1oc2cc(C)cc(C)c2c1C 12.6%
C[C@]1(C(=O)NCCN2CCOCC2)C=C[C@@H](Cc2ccccc2)N1C(=O)c1ccccc1 -2.79%
N#Cc1cnc(N)c(Br)c1 -0.24%
COc1ccc(-n2c(=S)[nH]c3cc(C(=O)NCc4cccnc4)ccc3c2=O)cc1 -1.63%
Fc1cccc(F)c1-n1c(CN2CCOCC2)csc1=S -4.65%
C/C(N)=C(/C#N)C(=O)CSc1nnc(Nc2cccc(C)c2)s1 29.1%
C/C(N)=C(/C#N)C(=O)CSc1nnc(Nc2ccccc2C)s1 5.27%
Cn1c(SCC(=O)NCc2ccc3c(c2)OCO3)nnc1-c1cc2ccccc2cc1O 5.67%
